# Experimental data as given in publication PMC7862700, “An all-to-all approach to the identification of sequence-specific readers for epigenetic DNA modifications on cytosine”.
# Legend:
# Assay in all cases: DAPPL (digital affinity profiling via proximity ligation, sequencing); 10 mM Tris-HCl pH 7.5, 50 mM NaCl, 1 mM DTT, 4% glycerol, room temperature, 30 min; GST-TFs on glutathione beads, 16-mer random dsDNA library, 0.1% formaldehyde crosslink after washing; high values mean tight binding
# FEV = target: T1, FEV (Homo sapiens, UniProt Q99581 1-238); conditions: protein: recombinant; tags: N-terminal GST; dsDNA, one strand shown
# T1 sequence: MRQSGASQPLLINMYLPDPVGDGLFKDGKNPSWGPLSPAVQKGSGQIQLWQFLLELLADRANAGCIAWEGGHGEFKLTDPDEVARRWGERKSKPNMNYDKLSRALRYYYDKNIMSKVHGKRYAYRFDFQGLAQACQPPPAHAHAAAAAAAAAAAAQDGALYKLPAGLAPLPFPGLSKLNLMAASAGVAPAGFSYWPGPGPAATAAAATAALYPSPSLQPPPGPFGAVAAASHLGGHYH
# Outline: (§1)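 In yeast, human transcription factors were expressed with a GST fusion, then pulled down on glutathione beads and given DNA barcodes. Pooled with a tag-only sample, they were exposed to 200 nmole of a 16-mer random double-stranded DNA library (Tris/NaCl/DTT/glycerol buffer, room temperature, 30 min), washed, crosslinked with 0.1% formaldehyde, proximity-ligated using BsaI/T4 ligase for 1 h at 37 °C, PCR-amplified and read on an Illumina NextSeq500. Each hexamer's frequency of reads for a factor, divided by the matching frequency for the tag-only sample, gives the binding signal.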
# ETV5 = ETV5 (Homo sapiens, UniProt P41161 1-510); conditions: protein: recombinant; tags: N-terminal GST; dsDNA, one strand shown
# Chain of ETV5 (P41161 whole entry): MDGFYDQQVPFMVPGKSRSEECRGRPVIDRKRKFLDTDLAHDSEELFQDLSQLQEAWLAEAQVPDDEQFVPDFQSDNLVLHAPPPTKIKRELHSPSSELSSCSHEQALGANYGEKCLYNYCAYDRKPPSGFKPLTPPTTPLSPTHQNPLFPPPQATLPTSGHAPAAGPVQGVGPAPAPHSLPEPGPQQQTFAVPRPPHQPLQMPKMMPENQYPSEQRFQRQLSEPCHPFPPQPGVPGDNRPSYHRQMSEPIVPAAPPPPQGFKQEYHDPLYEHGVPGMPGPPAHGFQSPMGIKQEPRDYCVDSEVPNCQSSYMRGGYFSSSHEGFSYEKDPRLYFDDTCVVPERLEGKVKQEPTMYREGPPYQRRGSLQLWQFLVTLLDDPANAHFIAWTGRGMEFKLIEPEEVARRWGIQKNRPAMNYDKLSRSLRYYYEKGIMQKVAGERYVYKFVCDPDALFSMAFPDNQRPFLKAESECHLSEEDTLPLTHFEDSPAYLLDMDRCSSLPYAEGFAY
# Outline: as §1
# HSF1 = HSF1 (Homo sapiens, UniProt Q00613 1-529); conditions: protein: recombinant; tags: N-terminal GST; chain copies: 3; dsDNA, one strand shown
# Chain of HSF1 (Q00613 whole entry): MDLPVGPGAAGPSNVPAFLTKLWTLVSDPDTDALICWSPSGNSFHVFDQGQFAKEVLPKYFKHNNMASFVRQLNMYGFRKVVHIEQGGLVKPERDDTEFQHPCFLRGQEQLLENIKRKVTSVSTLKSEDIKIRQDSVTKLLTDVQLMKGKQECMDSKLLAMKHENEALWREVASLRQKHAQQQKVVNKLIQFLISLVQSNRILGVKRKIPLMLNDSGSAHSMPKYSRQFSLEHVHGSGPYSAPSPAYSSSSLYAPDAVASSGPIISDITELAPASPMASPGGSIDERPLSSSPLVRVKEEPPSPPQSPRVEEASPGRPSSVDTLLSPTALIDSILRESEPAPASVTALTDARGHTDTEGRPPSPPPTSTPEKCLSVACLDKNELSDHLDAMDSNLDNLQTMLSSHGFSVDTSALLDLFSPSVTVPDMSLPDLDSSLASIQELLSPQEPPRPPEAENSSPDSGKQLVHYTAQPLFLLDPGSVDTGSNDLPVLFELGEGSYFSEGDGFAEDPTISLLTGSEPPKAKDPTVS
# Outline: as §1
# SPIC = target: T2, SPIC (Homo sapiens, UniProt Q8N5J4 1-248); conditions: protein: recombinant; tags: N-terminal GST; dsDNA, one strand shown
# T2 sequence: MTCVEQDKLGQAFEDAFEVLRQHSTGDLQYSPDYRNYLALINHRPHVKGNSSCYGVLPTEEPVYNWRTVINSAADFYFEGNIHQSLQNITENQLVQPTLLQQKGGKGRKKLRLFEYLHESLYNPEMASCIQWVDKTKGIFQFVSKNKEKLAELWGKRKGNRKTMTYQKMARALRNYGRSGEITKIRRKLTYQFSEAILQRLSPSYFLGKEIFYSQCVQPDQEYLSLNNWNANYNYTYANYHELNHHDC
# Outline: as §1
# ELF4 = ELF4 (Homo sapiens, UniProt Q99607 1-663); conditions: protein: recombinant; tags: N-terminal GST; dsDNA, one strand shown
# Chain of ELF4 (Q99607 whole entry): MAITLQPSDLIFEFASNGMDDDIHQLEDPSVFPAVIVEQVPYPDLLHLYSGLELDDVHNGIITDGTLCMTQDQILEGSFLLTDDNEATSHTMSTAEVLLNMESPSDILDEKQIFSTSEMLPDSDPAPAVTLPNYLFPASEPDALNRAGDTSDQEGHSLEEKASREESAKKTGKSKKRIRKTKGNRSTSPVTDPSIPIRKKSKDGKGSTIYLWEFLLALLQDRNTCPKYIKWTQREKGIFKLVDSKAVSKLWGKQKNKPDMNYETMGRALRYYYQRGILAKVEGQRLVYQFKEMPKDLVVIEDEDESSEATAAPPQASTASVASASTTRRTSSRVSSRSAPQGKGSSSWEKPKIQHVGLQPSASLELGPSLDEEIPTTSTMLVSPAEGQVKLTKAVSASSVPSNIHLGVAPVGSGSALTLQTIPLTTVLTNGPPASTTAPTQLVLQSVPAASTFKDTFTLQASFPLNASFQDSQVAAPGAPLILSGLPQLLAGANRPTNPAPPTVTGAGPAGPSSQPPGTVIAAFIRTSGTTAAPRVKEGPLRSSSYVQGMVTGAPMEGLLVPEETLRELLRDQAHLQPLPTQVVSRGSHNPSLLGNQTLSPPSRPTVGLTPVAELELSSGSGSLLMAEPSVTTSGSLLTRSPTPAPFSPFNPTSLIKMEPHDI
# Outline: as §1
# ELK4 = target: T3, ELK4 (Homo sapiens, UniProt P28324-2 1-405); conditions: protein: recombinant; tags: N-terminal GST; dsDNA, one strand shown
# T3 sequence: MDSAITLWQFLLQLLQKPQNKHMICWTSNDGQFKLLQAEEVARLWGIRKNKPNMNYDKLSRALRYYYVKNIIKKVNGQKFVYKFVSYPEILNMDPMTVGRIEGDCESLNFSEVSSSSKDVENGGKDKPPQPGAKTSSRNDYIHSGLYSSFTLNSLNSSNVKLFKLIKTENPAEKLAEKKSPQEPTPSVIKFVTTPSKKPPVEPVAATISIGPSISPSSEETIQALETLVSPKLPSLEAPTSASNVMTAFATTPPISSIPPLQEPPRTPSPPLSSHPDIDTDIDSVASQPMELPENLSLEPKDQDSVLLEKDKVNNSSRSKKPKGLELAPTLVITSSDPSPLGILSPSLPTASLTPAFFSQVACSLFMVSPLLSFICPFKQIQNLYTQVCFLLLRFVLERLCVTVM
# Outline: as §1
# ETV2 = target: T4, ETV2 (Homo sapiens, UniProt O00321 1-342); conditions: protein: recombinant; tags: N-terminal GST; dsDNA, one strand shown
# T4 sequence: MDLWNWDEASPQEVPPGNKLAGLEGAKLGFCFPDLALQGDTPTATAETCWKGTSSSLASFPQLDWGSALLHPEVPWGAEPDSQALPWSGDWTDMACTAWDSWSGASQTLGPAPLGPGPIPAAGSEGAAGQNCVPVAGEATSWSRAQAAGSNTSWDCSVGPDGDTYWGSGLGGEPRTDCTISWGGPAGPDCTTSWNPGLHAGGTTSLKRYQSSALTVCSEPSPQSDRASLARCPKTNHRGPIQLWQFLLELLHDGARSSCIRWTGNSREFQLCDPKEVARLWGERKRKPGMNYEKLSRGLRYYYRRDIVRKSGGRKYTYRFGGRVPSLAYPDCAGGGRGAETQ
# Outline: as §1
# ELF3 = target: T5, ELF3 (Homo sapiens, UniProt P78545 1-371); conditions: protein: recombinant; tags: N-terminal GST; dsDNA, one strand shown
# T5 sequence: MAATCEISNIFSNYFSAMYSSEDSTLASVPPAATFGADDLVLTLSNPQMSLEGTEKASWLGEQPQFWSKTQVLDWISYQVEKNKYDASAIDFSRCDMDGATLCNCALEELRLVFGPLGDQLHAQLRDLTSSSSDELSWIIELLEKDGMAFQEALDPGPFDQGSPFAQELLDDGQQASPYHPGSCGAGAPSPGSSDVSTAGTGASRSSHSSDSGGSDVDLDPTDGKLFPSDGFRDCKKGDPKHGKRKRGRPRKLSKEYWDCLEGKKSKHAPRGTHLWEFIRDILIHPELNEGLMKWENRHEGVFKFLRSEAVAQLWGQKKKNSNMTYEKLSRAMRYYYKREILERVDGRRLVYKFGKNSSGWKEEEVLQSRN
# Outline: as §1
# CRX = CRX (Homo sapiens, UniProt O43186 1-299); conditions: protein: recombinant; tags: N-terminal GST; dsDNA, one strand shown
# Chain of CRX (O43186 whole entry): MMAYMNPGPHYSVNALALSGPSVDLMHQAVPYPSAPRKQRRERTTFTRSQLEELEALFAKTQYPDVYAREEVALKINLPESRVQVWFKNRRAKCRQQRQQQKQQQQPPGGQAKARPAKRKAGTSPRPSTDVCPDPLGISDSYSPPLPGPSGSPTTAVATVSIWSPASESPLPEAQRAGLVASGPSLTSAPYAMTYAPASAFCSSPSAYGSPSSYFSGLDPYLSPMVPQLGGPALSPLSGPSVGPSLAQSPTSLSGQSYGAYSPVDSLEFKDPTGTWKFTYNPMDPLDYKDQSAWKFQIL
# Outline: as §1
# ETV1 = ETV1 (Homo sapiens, UniProt P50549 1-477); conditions: protein: recombinant; tags: N-terminal GST; dsDNA, one strand shown
# Chain of ETV1 (P50549 whole entry): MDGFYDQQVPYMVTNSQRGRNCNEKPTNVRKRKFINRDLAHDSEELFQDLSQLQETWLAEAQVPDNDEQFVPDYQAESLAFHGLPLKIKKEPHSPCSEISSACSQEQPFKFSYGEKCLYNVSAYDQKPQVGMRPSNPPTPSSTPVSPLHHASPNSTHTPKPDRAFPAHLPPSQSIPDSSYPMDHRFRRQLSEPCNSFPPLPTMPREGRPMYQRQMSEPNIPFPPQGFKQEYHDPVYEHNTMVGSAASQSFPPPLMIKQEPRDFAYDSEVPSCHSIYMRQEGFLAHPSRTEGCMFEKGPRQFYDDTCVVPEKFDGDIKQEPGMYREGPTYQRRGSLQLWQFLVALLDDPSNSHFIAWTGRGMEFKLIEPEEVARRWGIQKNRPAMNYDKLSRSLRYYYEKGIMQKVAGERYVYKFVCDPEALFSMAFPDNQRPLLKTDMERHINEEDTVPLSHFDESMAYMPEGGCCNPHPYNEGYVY
# Outline: as §1
# ERF = target: T6, ERF (Homo sapiens, UniProt P50548 1-548); conditions: protein: recombinant; tags: N-terminal GST; dsDNA, one strand shown
# T6 sequence: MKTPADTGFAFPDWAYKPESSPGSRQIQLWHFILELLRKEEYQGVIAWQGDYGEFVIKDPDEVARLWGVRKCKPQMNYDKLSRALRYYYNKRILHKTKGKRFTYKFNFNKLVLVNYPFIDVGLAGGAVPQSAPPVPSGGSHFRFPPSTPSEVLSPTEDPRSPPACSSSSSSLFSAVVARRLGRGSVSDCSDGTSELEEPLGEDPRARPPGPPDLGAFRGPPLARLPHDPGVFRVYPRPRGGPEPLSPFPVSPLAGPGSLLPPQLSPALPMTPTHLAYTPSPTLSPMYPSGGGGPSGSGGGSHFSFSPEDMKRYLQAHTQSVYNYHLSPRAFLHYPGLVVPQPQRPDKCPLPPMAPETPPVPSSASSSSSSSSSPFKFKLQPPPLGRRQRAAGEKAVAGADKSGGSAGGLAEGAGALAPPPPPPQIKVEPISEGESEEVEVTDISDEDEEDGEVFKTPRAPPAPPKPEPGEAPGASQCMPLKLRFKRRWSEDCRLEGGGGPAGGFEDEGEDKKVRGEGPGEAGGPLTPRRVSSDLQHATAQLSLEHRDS
# Outline: as §1
# ETV3L = target: T7, ETV3L (Homo sapiens, UniProt Q6ZN32 1-361); conditions: protein: recombinant; tags: N-terminal GST; dsDNA, one strand shown
# T7 sequence: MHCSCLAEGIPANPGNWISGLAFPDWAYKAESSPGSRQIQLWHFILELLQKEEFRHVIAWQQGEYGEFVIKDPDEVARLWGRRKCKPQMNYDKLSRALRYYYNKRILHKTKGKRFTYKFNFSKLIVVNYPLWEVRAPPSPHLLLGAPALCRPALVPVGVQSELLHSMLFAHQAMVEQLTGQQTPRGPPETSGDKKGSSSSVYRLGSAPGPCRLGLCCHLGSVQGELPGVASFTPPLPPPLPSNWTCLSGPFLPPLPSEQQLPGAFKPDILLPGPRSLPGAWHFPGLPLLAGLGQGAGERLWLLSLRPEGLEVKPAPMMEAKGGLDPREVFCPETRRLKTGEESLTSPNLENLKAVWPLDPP
# Outline: as §1
# ETS2 = target: T8, ETS2 (Homo sapiens, UniProt P15036 1-469); conditions: protein: recombinant; tags: N-terminal GST; dsDNA, one strand shown
# T8 sequence: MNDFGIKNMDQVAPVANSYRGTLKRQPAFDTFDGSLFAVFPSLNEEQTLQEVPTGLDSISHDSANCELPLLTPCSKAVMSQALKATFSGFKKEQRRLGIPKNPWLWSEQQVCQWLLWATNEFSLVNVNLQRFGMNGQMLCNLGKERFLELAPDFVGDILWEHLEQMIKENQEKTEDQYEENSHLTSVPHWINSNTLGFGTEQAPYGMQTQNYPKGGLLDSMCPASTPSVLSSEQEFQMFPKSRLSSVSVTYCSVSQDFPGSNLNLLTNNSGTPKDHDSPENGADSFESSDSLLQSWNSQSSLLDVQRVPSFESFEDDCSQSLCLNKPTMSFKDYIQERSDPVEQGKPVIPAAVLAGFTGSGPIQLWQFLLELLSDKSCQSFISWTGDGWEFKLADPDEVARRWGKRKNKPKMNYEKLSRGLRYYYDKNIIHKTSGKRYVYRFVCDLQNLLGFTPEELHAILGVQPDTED
# Outline: as §1
# SPDEF = target: T9, SPDEF (Homo sapiens, UniProt O95238 1-335); conditions: protein: recombinant; tags: N-terminal GST; dsDNA, one strand shown
# T9 sequence: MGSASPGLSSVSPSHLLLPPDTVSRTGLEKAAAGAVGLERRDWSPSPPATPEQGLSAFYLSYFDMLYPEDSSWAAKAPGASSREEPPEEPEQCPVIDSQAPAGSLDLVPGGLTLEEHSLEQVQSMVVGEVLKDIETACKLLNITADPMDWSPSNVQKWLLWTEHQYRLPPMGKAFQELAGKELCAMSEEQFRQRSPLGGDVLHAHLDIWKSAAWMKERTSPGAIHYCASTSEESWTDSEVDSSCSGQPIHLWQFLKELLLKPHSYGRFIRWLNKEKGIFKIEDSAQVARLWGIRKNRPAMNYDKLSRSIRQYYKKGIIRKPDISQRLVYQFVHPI
# Outline: as §1
# ETV7 = target: T10, ETV7 (Homo sapiens, UniProt Q9Y603 1-341); conditions: protein: recombinant; tags: N-terminal GST; dsDNA, one strand shown
# T10 sequence: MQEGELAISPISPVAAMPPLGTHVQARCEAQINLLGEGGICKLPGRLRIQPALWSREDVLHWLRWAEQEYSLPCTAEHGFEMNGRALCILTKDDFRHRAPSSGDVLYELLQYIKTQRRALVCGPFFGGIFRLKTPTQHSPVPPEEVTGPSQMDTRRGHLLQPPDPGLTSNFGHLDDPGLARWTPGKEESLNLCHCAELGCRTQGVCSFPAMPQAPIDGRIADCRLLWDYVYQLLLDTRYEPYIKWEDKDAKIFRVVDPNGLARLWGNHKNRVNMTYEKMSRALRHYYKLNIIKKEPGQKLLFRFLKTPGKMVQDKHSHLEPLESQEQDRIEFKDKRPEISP
# Outline: as §1
# ELF5 = target: T11, ELF5 (Homo sapiens, UniProt Q9UKW6-2 1-255); conditions: protein: recombinant; tags: N-terminal GST; dsDNA, one strand shown
# T11 sequence: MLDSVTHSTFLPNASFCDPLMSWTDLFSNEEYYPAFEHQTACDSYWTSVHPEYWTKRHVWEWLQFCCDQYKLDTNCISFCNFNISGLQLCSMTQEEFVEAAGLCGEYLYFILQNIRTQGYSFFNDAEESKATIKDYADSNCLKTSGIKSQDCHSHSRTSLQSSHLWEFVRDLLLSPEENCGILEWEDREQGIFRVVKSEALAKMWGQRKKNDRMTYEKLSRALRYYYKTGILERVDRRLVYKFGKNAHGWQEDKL
# Outline: as §1
# ETV3 = target: T12, ETV3 (Homo sapiens, UniProt P41162-2 1-143); conditions: protein: recombinant; tags: N-terminal GST; dsDNA, one strand shown
# T12 sequence: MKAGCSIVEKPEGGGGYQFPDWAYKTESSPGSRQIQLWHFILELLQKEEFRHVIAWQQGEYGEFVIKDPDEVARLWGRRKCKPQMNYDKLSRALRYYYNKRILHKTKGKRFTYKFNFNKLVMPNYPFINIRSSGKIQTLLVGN
# Outline: as §1
# ETV6 = ETV6 (Homo sapiens, UniProt P41212 1-452); conditions: protein: recombinant; tags: N-terminal GST; dsDNA, one strand shown
# Chain of ETV6 (P41212 whole entry): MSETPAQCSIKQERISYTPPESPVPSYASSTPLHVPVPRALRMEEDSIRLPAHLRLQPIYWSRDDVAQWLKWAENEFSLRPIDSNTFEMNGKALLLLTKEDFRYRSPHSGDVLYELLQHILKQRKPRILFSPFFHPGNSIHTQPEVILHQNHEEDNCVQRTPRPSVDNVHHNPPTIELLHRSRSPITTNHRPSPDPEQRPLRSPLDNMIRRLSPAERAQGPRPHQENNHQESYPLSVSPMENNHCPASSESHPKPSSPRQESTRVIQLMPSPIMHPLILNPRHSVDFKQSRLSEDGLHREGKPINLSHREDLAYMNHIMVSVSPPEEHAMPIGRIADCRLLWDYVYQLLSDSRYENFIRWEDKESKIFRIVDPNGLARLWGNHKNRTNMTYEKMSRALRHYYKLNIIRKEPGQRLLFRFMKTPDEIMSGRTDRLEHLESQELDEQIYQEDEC
# Outline: as §1
sequence,measurement,setting,value
CCTCTT,binding signal,FEV,"1.58 fold enrichment (6-mer frequency, TF over GST control)"
same,binding signal,ETV5,"1.68 fold enrichment (6-mer frequency, TF over GST control)"
same,binding signal,HSF1,"1.4 fold enrichment (6-mer frequency, TF over GST control)"
same,binding signal,SPIC,"1.52 fold enrichment (6-mer frequency, TF over GST control)"
same,binding signal,ELF4,"1.56 fold enrichment (6-mer frequency, TF over GST control)"
same,binding signal,ELK4,"1.56 fold enrichment (6-mer frequency, TF over GST control)"
same,binding signal,ETV2,"1.75 fold enrichment (6-mer frequency, TF over GST control)"
same,binding signal,ELF3,"1.32 fold enrichment (6-mer frequency, TF over GST control)"
same,binding signal,CRX,"1.81 fold enrichment (6-mer frequency, TF over GST control)"
same,binding signal,ETV1,"1.55 fold enrichment (6-mer frequency, TF over GST control)"
same,binding signal,ERF,"1.59 fold enrichment (6-mer frequency, TF over GST control)"
same,binding signal,ETV3L,"1.71 fold enrichment (6-mer frequency, TF over GST control)"
same,binding signal,ETS2,"1.56 fold enrichment (6-mer frequency, TF over GST control)"
same,binding signal,SPDEF,"1.57 fold enrichment (6-mer frequency, TF over GST control)"
same,binding signal,ETV7,"1.51 fold enrichment (6-mer frequency, TF over GST control)"
same,binding signal,ELF5,"1.75 fold enrichment (6-mer frequency, TF over GST control)"
same,binding signal,ETV3,"1.67 fold enrichment (6-mer frequency, TF over GST control)"
same,binding signal,ETV6,"1.68 fold enrichment (6-mer frequency, TF over GST control)"
